Laboratory results reported in PubChem BioAssay (NCATS).
“And” between values parts separate entries of the source, which are not always exact repeats. Equal values may be shown once. Results filed as inconclusive are left out. Some compounds were tested as several samples or in several runs, with calls that do not always agree. The source made the active and inactive calls. Unless noted, the call rests on the fitted dose curve; in most records, active means well fitted curve in the direction sought with a large enough effect; inconclusive means small, poorly fitted or top-dose-only effect, or another doubt; inactive means no such curve, though single readings can be large; an effect the other way counts as inactive or inconclusive.

Columns and labels:
UISO = test: qHTS assay to identify novel small-molecules to repurpose for Merkel cell carcinoma treatment (AID 1296009); conditions: MCC and control cell lines, CellTiter-Glo viability, 72 h; series mostly up to 46 µM; further: nearly all actives have a fitted effect of over 60% in size; further: potency means the concentration at half of the fitted maximal effect; on activity change, negative = cytotoxicity: on the % scale 0 is the no-effect control and ±100 the full control effect
Procedure, shortened: (§1)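 Dose-response viability screen; 72 hr exposure at 37 degree celsius; CellTiter-Glo added, 10 min room temperature, luminescence read; RLUs scaled between no-cell and DMSO wells.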

WaGa = test: as above; conditions: MCC and control cell lines, CellTiter-Glo viability, 72 h; series mostly up to 46 µM
Procedure, shortened: as §1

C33A = test: Primary qHTS to identify gynecologic anti-cancer compounds using libraries of approved drugs and bioactive compounds (AID 1345084); conditions: Gynecologic cancer cell panel viability, ATPlite luminescence, 48 h; series mostly up to 57.5 µM; further: nearly all actives have a fitted effect of over 55% in size; further: potency means the concentration at half of the fitted maximal effect; on activity change, negative = cytotoxicity: on the % scale 0 is the no-effect control and ±100 the full control effect
Procedure, shortened: (§2)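 Cells, 1,000 per well, were allowed to settle for 16 h at 37 C before compound addition. Five concentrations were tested for 48 h, and viability was read by ATPlite luminescence after 15 min at room temperature.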

CAOV3 = test: as above; conditions: Gynecologic cancer cell panel viability, ATPlite luminescence, 48 h; series mostly up to 57.5 µM
Procedure, shortened: as §2

CASKI = test: as above; conditions: Gynecologic cancer cell panel viability, ATPlite luminescence, 48 h; series mostly up to 57.5 µM
Procedure, shortened: as §2

Es-2 = test: as above; conditions: Gynecologic cancer cell panel viability, ATPlite luminescence, 48 h; series mostly up to 57.5 µM
Procedure, shortened: as §2

HeLa = test: as above; conditions: Gynecologic cancer cell panel viability, ATPlite luminescence, 48 h; series mostly up to 57.5 µM
Procedure, shortened: as §2

Hek293T = test: as above; conditions: Gynecologic cancer cell panel viability, ATPlite luminescence, 48 h, control line for the selectivity index; series mostly up to 57.5 µM
Procedure, shortened: as §2

JEG-3 = test: as above; conditions: Gynecologic cancer cell panel viability, ATPlite luminescence, 48 h; series mostly up to 57.5 µM
Procedure, shortened: as §2

OV90 = test: as above; conditions: Gynecologic cancer cell panel viability, ATPlite luminescence, 48 h; series mostly up to 57.5 µM
Procedure, shortened: as §2

PA-1 = test: as above; conditions: Gynecologic cancer cell panel viability, ATPlite luminescence, 48 h; series mostly up to 57.5 µM
Procedure, shortened: as §2

SKOV3 = test: as above; conditions: Gynecologic cancer cell panel viability, ATPlite luminescence, 48 h; series mostly up to 57.5 µM
Procedure, shortened: as §2

Tov-21-G = test: as above; conditions: Gynecologic cancer cell panel viability, ATPlite luminescence, 48 h; series mostly up to 57.5 µM
Procedure, shortened: as §2

Tov112D = test: as above; conditions: Gynecologic cancer cell panel viability, ATPlite luminescence, 48 h; series mostly up to 57.5 µM
Procedure, shortened: as §2

[1] = Drug repurposing screens with cells derived from glioblastoma tumor samples (AID 1345199); conditions: GBM patient neurospheres viability, ATP luminescence, 48 h; further: nearly all actives have a fitted effect of over 40% in size; further: potency means the concentration at half of the fitted maximal effect; on activity, negative = cell killing: on the % scale 0 is the no-effect control and ±100 the full control effect
Procedure, shortened: (§3)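 Primary testing used CD133+ neurospheres from four GBM patients, seven concentrations, 48 h exposure and ATP-based viability; confirmation added three slower-growing patient lines.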

astro = test: as above; conditions: viability, ATP luminescence, 48 h; series mostly up to 45.9 µM
Procedure, shortened: as §3

[2] = target: Nuclear receptor subfamily 1 group I member 2 (Rattus norvegicus) (UniProt Q9R1A7); test: qHTS assay for small molecule activators of the rat pregnane X receptor (rPXR) signaling pathway (AID 651751; call rule not given here; further: 0% is about no effect); conditions: rPXR reporter cells, luciferase (One-Glo), 24 h
[3] = qHTS assay for small molecule activators of the human pregnane X receptor (PXR) signaling pathway (AID 720659; call rule not given here; further: 0% is about no effect)
[4] = at 46.1 µM (top of the series), tumour line C
[5] = at 45.9 µM (top of the series), tumour line B
[6] = at 45.9 µM (top of the series), tumour line D
[7] = at 46 µM (top of the series), tumour line A

Nuclear receptor subfamily 1 group I member 2 (Rattus norvegicus), sequence (Q9R1A7 whole entry, looked up): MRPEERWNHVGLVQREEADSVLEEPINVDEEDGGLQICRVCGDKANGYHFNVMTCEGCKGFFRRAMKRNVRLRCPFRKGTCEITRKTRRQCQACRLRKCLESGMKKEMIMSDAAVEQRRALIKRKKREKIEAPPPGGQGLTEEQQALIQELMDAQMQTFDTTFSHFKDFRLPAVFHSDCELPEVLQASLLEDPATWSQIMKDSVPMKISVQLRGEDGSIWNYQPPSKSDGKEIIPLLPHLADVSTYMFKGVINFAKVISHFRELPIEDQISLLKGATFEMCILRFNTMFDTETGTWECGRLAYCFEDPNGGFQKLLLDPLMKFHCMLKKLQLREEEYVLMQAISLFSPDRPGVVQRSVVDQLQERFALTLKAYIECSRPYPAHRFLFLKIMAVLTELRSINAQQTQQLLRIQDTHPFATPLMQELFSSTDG

CCN(CC)CCCC(C)Nc1ccnc2cc(Cl)ccc12 (centres undefined)
inactive: Potency (UISO) | Potency (WaGa) | Potency (C33A) | activity change, negative = cytotoxicity (CAOV3) -18.6% [at 11.6 µM] | activity change, negative = cytotoxicity (CASKI) -9.21% [at 11.6 µM] | Potency (Es-2) | Potency (HeLa) | Potency (Hek293T) | Potency (JEG-3) | Potency (PA-1) | Potency (SKOV3) | Potency (Tov-21-G) | Potency (Tov112D) | activity, negative = cell killing [1, 4] 3.03% | Potency (astro)
active: Potency (OV90) 5.62 µM | Potency ([1]; tumour line A) 15.8 µM

CC(C)(C)OC(=O)CN(Cc1ccc(Cl)cc1)Cc1ccc([N+](=O)[O-])s1
inactive: Potency (UISO) | Potency (WaGa)

Cc1n[nH]c(C)c1Cc1sc2c(c1C(=O)N1C[C@H](O)CO1)c(=O)n(C)c(=O)n2CC(C)C
inactive: Potency (UISO) | Potency (WaGa) | Potency (C33A) | Potency (CAOV3) | Potency (CASKI) | Potency (Es-2) | Potency (HeLa) | Potency (Hek293T) | Potency (JEG-3) | Potency (OV90) | Potency (PA-1) | Potency (SKOV3) | Potency (Tov-21-G) | Potency (Tov112D)

NC(=O)c1cnccn1
inactive: Potency (UISO) | Potency (WaGa) | Potency (C33A) | Potency (CAOV3) | Potency (CASKI) | Potency (Es-2) | Potency (HeLa) | Potency (Hek293T) | Potency (JEG-3) | Potency (OV90) | Potency (PA-1) | Potency (SKOV3) | Potency (Tov-21-G) | Potency (Tov112D) | activity, negative = cell killing [1, 5] -8.76% | activity, negative = cell killing [1, 6] -23.3% | activity, negative = cell killing [1, 7] -24.5% | activity, negative = cell killing [1, 4] -17% | Potency (astro) | max response [2] -0.614% and 3.04% | outcome [3]

CCOc1cc(N2CCC(O)CC2)ccc1Nc1ncc2c(n1)N(C)c1ccccc1C(=O)N2C
active: Potency (UISO) 11.8 µM | Potency (WaGa) 3.72 µM

C1COC(NC(C2CC2)C2CC2)=N1
inactive: Potency (UISO) | Potency (WaGa) | Potency (C33A) | Potency (CAOV3) | Potency (CASKI) | Potency (Es-2) | Potency (HeLa) | Potency (Hek293T) | Potency (JEG-3) | Potency (OV90) | Potency (PA-1) | Potency (SKOV3) | Potency (Tov-21-G) | Potency (Tov112D) | activity, negative = cell killing [1, 5] -27.8% | activity, negative = cell killing [1, 4] -23.7% | Potency (astro)

Cc1cc(C=c2sc3nc4ccccc4n3c2=O)c(C)n1-c1ccccc1
inactive: Potency (UISO) | Potency (WaGa)

O=c1n(CCCN2CCN(c3cccc(Cl)c3)CC2)nc2ccccn12
inactive: Potency (UISO) | Potency (WaGa) | Potency (C33A) | Potency (CAOV3) | Potency (CASKI) | Potency (Es-2) | Potency (HeLa) | Potency (Hek293T) | Potency (JEG-3) | Potency (OV90) | Potency (PA-1) | Potency (SKOV3) | Potency (Tov-21-G) | Potency (Tov112D) | activity, negative = cell killing ([1]; at 20 µM (top of the series), tumour line C) -4.25% | activity, negative = cell killing ([1]; at 21.2 µM (top of the series), tumour line B) -8.69% | activity, negative = cell killing ([1]; at 21.2 µM (top of the series), tumour line D) 3.95% | Potency (astro)

CCOc1cc(C=C2C(=O)N(c3ccccc3)N=C2C)cc(Cl)c1OCC(=O)OC
inactive: Potency (UISO) | Potency (WaGa)

CNC[C@H](O)c1cccc(O)c1
inactive: Potency (UISO) | Potency (WaGa) | Potency (C33A) | Potency (CAOV3) | Potency (CASKI) | Potency (Es-2) | Potency (HeLa) | Potency (Hek293T) | Potency (JEG-3) | Potency (OV90) | Potency (PA-1) | Potency (SKOV3) | Potency (Tov-21-G) | Potency (Tov112D) | activity, negative = cell killing [1, 5] -2.77% | activity, negative = cell killing [1, 6] 6.94% | activity, negative = cell killing [1, 4] -5.24% | Potency (astro) | max response [2] 1.25% | outcome [3]

NC(N)=NC(=O)c1nc(Cl)c(N)nc1N
inactive: Potency (UISO) | Potency (C33A) | Potency (CAOV3) | Potency (CASKI) | Potency (Es-2) | Potency (HeLa) | Potency (Hek293T) | Potency (JEG-3) | Potency (OV90) | Potency (PA-1) | Potency (SKOV3) | Potency (Tov-21-G) | Potency (Tov112D) | activity, negative = cell killing [1, 6] -15.1% | activity, negative = cell killing [1, 7] 18.9% | activity, negative = cell killing [1, 4] -11.2% | Potency (astro) | outcome [3]
inactive and 29.9 µM (active): Potency (WaGa)

COCCNCCCn1c(C(=O)CF)c(-c2ccc(C)cc2)c2c(N)ncnc21
inactive: Potency (UISO) | Potency (WaGa)

OCCn1cc(-c2cnc3nnn(Cc4ccc5ncccc5c4)c3n2)cn1
inactive: Potency (UISO) | Potency (WaGa) | Potency (C33A) | Potency (CAOV3) | Potency (CASKI) | Potency (Es-2) | Potency (HeLa) | Potency (Hek293T) | Potency (JEG-3) | Potency (OV90) | Potency (PA-1) | Potency (SKOV3) | Potency (Tov-21-G) | Potency (Tov112D)

CC(C)NCC(O)COc1ccc(COCCOC(C)C)cc1 (centres undefined)
active: Potency ([1]; tumour line A) 11.2 µM
inactive: Potency (UISO) | Potency (WaGa) | Potency (C33A) | Potency (CAOV3) | Potency (CASKI) | Potency (Es-2) | Potency (HeLa) | Potency (Hek293T) | Potency (JEG-3) | Potency (OV90) | Potency (PA-1) | Potency (SKOV3) | Potency (Tov-21-G) | Potency (Tov112D) | activity, negative = cell killing [1, 5] -9.69% and -16.2% | activity, negative = cell killing [1, 6] 1.75% and -24.1% | activity, negative = cell killing [1, 4] -2.09% and 0.649% | Potency (astro)

CC(=O)Oc1ccccc1C(=O)O
inactive: Potency (UISO) | Potency (WaGa) | Potency (C33A) | Potency (CAOV3) | Potency (CASKI) | Potency (Es-2) | Potency (HeLa) | Potency (Hek293T) | Potency (JEG-3) | Potency (OV90) | Potency (PA-1) | Potency (SKOV3) | Potency (Tov-21-G) | Potency (Tov112D) | activity, negative = cell killing [1, 6] -4.86% | activity, negative = cell killing [1, 7] -15.2% | activity, negative = cell killing [1, 4] -19.2% | Potency (astro) | max response [2] -0.967% and 1.6% and -0.848% | outcome [3]
